The source of these data is PubChem BioAssay (EPA / NIEHS).

Assay [1] has as its target Nuclear receptor subfamily 1 group I member 2 (Homo sapiens) (UniProt O75469). Nature of the assay: NVS_NR_hPXR: NovaScreen (NVS) Nuclear Receptor Binding Assay for human Pregnane X Receptor (PXR) (AID 2283365).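 Also: a drop in FRET signal versus DMSO baseline means the compound binds.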 An outline of the steps: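 Human PXR binding measured by TR-FRET in a cell-free format, 2 h exposure. Single-concentration duplicates at 25 uM preceded concentration-response retests of actives; endpoint fitted positively relative to DMSO, loss of signal indicating binding.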

The target of assay [2] is mouse Estrogen Receptor alpha (Era), Esr1 (gene 13982) (UniProt P19785). Nature of the assay: NVS_NR_mERa: NovaScreen (NVS) Nuclear Receptor Binding Assay for mouse Estrogen Receptor alpha (Era) (AID 2283378).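 Also: hit means loss of bound radioligand signal relative to DMSO.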 An outline of the steps: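 Filter radiodetection of radioligand displacement from extracted receptor protein, measured 18 h post-dose. Single 25 uM concentration in duplicate initially, with concentration-series follow-up. Binding loss fitted relative to DMSO.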
mouse Estrogen Receptor alpha (Era), Esr1 (gene 13982), sequence (P19785 whole entry, looked up): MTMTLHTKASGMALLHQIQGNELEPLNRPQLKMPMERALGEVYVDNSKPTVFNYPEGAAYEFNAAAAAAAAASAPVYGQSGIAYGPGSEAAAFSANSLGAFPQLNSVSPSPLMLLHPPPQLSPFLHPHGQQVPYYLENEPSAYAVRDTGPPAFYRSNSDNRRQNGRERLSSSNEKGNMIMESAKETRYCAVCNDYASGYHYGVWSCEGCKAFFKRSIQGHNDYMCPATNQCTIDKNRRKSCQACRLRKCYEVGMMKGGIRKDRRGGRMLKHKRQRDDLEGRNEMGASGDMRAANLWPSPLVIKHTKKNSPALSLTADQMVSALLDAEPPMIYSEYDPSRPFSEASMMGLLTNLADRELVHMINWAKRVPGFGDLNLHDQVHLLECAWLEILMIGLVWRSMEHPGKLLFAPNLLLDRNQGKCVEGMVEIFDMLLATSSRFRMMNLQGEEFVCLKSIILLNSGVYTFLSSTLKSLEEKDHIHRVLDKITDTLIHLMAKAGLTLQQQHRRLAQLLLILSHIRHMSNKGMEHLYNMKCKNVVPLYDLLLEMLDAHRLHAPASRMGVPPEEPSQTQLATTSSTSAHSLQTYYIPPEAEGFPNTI

For assay [3], the target named is Agonist Androgen Response Element (ARE), AR (gene 367) (UniProt P10275). Kind of assay: OT_AR_ARELUC_AG_1440: Odyssey Thera (OT) 24-hour CHO-K1 Luciferase Assay for Agonist Androgen Response Element (ARE) (AID 2283379). In a few lines:
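CHO-K1 cells carrying an ARE-driven luciferase reporter were exposed to compounds for 24 h. Luminescence was then read after adding a D-luciferin/ATP mix, and activity was scored as a gain in signal over DMSO vehicle.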

Assay [4] addresses Estrogen receptor beta (Homo sapiens) (UniProt Q92731). Nature of the assay: OT_ER_ERbERb_1440: Odyssey Thera (OT) 24-hour HEK293T Protein-Complementation Assay for Estrogen Receptor-beta/-beta Homodimer (AID 2283380).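 Also: scored as signal increase over DMSO baseline for both agonists and antagonists.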 In a few lines: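 HEK293T cells stably expressing ER beta LBD (aa 310-547) homodimer fragment-complementation reporter, dosed 24 h. Cells formaldehyde-fixed, Draq5-stained; gain in nuclear (agonist) or nuclear plus cytoplasmic (antagonist) fluorescence versus DMSO read by laser scanning cytometry.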

Assay [5] concerns the target Estrogen receptor (Homo sapiens) (UniProt P03372). Nature of the assay: OT_ERa_GFPERaERE_0480: Odyssey Thera (OT) 8-hour HeLa Transcription Induction Assay for Estrogen Receptor (AID 2283381; active = hit-call score of the fitted dose curve at least 0.9, where 1 is the maximum; inactive = score below 0.9). An outline of the steps: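 HeLa cells expressing GFP reporter under estrogen response element, imaged 8 h after dosing. GFP induction quantified by high-content fluorescence microscopy image analysis; gain of signal fitted versus DMSO.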

For assay [6] the target is unchanged. Nature of the assay: OT_ERa_GFPERaERE_0120: Odyssey Thera (OT) 2-hour HeLa Transcription Induction Assay for Estrogen Receptor (AID 2283382). In a few lines:
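HeLa cells were dosed for 2 h, then GFP reporter induction was quantified by fluorescence microscopy with high-content image analysis. Gain of signal fitted against DMSO baseline.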

The target of assay [7] is guinea pig Sigma Receptor, Non-selective Binding, SIGMAR1 (gene 100135589) (UniProt Q60492). Nature of the assay: NVS_OR_gSIGMA_NonSelective: NovaScreen (NVS) Nuclear Receptor Binding Assay for guinea pig Sigma Receptor, Non-selective Binding (AID 2283367). An outline of the steps:
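Radioligand displacement on guinea pig brain membranes, read by filter-based scintillation counting 1 h after dosing. Loss of signal versus DMSO; initial duplicate single-point screen at 25 uM, actives followed in concentration series.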

Assay [8] deals with guinea pig Dopamine Transporter (DAT), gene 100714898. Kind of assay: NVS_TR_gDAT: NovaScreen (NVS) Transporter Assay for guinea pig Dopamine Transporter (DAT) (AID 2283369).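 Also: active compounds lower bound radioligand signal relative to DMSO.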 In a few lines:
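Radioligand displacement on membranes from guinea pig striatum, 2 h exposure, bound label counted by filtration and scintillation. Tested at 25 uM in duplicate, then actives in concentration series to 50 uM; DMSO as negative control.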

In assay [9] the target is Peroxisome proliferator-activated receptor gamma (Homo sapiens) (UniProt P37231). Kind of assay: NVS_NR_hPPARg: NovaScreen (NVS) Nuclear Receptor Binding Assay for human Peroxisome Proliferator-activated Receptor gamma (PPARg) (AID 2283370). In a few lines:
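Fluorescence polarization readout of ligand binding to extracted human PPARg, measured at 2 h. Duplicate single-point screen at 25 uM, then concentration-series retesting; activity defined as signal loss versus DMSO.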

In assay [10] the test system is rat Norepinephrine Transporter (NET), gene 83511. Kind of assay: NVS_TR_rNET: NovaScreen (NVS) Transporter Assay for rat Norepinephrine Transporter (NET) (AID 2283373). In a few lines:
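Rat forebrain membranes; radioligand binding measured by filter-based scintillation counting 1 hour after dosing. Loss of specific binding versus DMSO baseline scored; primary screen in duplicate at 25 uM, actives followed up in concentration series.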

The target of assay [11] is human Dopamine Transporter (DAT), SLC6A3 (gene 6531) (UniProt Q01959). Nature of the assay: NVS_TR_hDAT: NovaScreen (NVS) Transporter Assay for human Dopamine Transporter (DAT) (AID 2283374).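 Also: activity means loss of bound radioligand signal relative to DMSO.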 In a few lines: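 Cell-free radioligand displacement binding at human DAT, 1 h after dosing, with filtration and scintillation counting. Primary screen in duplicate at 25 uM, actives then in concentration series. Loss of bound signal versus DMSO scored.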
human Dopamine Transporter (DAT), SLC6A3 (gene 6531), sequence (Q01959 whole entry, looked up): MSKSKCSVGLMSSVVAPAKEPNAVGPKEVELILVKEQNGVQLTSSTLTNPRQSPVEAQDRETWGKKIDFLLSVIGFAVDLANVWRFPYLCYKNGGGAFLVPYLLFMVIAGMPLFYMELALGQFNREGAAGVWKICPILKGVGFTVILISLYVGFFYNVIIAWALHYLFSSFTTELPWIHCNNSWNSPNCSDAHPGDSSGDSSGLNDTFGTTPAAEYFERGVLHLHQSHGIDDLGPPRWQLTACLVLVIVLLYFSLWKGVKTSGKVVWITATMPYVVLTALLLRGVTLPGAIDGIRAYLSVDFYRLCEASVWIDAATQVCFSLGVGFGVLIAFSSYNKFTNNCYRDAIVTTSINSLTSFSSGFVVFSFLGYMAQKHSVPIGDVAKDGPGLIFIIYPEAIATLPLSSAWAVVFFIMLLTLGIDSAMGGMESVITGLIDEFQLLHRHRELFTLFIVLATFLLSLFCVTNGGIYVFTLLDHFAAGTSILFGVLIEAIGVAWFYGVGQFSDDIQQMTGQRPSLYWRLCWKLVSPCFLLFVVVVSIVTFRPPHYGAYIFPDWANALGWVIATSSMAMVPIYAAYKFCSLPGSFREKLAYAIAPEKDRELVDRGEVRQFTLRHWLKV

Assay [12] addresses human Norepinephrine Transporter (NET), SLC6A2 (gene 6530) (UniProt P23975). Nature of the assay: NVS_TR_hNET: NovaScreen (NVS) Transporter Assay for human Norepinephrine Transporter (NET) (AID 2283377).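 Also: displacement of radioligand from human NET seen as loss of scintillation signal.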 An outline of the steps: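 Cell-free radioligand binding using CHO-derived membrane protein expressing human NET, read by filter scintillation counting 1 h after dosing; loss of signal vs DMSO. Initial duplicate screen at 25 uM, actives retested in concentration series.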

Assay [13] addresses Bile acid receptor (Homo sapiens) (UniProt Q96RI1). Nature of the assay: OT_FXR_FXRSRC1_0480: Odyssey Thera (OT) 8-hour HEK293T Protein-Complementation Assay for Farnesoid X receptor/SRC-1 Co-activator (AID 2283383). An outline of the steps: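 HEK293T protein-fragment complementation assay: FXR and SRC-1 coactivator are fused to reporter fragments, and their interaction restores a fluorescent reporter. Readout was taken 8 h after dosing, with gain of signal fit relative to DMSO.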

Assay [14] has the same target. Nature of the assay: OT_FXR_FXRSRC1_1440: Odyssey Thera (OT) 24-hour HEK293T Protein-Complementation Assay for Farnesoid X receptor/SRC-1 Co-activator (AID 2283384). An outline of the steps: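 HEK293T cells, 24 h after chemical dosing. FXR–SRC-1 coactivator interaction read as fluorescence from protein-fragment complementation of a split reporter. Gain of signal fitted against DMSO baseline.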

Assay [15] deals with Glucocorticoid receptor (Homo sapiens) (UniProt P04150). Kind of assay: NVS_NR_hGR: NovaScreen (NVS) Nuclear Receptor Binding Assay for human Glucocorticoid Receptor (GR) (AID 2283363).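 As to AC50: activity is loss of specific radioligand binding signal relative to DMSO.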 In a few lines:
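Cell-free radioligand displacement assay on extracted human GR, read 16 h after dosing by filter-based scintillation counting. Screened in duplicate at 25 uM, then concentration series for actives; loss of signal versus DMSO baseline.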

For assay [16], the target named is rat Androgen Receptor (AR), Ar (gene 24208) (UniProt P15207). Nature of the assay: NVS_NR_rAR: NovaScreen (NVS) Nuclear Receptor Binding Assay for rat Androgen Receptor (AR) (AID 2283366). In a few lines:
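Cell-free radioligand binding on extracts of prostate from testosterone-pretreated rats, read by filter-based scintillation counting 18 h after dosing. Loss of bound signal fitted positively versus DMSO; primary screen in duplicate at 25 uM, actives followed up in concentration series.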

Assay [17] concerns the target Norway rat Vesicular Monoamine Transporter (VMAT2), neurotransmitter transporter, Slc18a2 (gene 25549) (UniProt Q01827). Nature of the assay: NVS_TR_rVMAT2: NovaScreen (NVS) Transporter Assay for Norway rat Vesicular Monoamine Transporter (VMAT2), neurotransmitter transporter (AID 2283376).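 Also: actives lower the bound radioligand signal below the DMSO level.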 In a few lines:
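Radioligand displacement binding on rat forebrain tissue preparation, filter-based scintillation read-out 1 hour after dosing. Primary screen in duplicate at 25 uM, then concentration series for actives; loss of signal versus DMSO.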

Several values for one entry are separate records, joined by “and”; a condition that tells them apart may be missing. Equal values may be shown once. Inconclusive results are not listed. Some compounds were tested as several samples or in several runs, with calls that do not always agree. Activity calls are given as the source filed them. The calls were made as follows, unless noted: active = hit-call score of the fitted dose curve at least 0.9, where 1 is the maximum; inconclusive = response in the unintended direction; inactive = score below 0.9.

rat Androgen Receptor (AR), Ar (gene 24208), sequence (P15207 whole entry, looked up): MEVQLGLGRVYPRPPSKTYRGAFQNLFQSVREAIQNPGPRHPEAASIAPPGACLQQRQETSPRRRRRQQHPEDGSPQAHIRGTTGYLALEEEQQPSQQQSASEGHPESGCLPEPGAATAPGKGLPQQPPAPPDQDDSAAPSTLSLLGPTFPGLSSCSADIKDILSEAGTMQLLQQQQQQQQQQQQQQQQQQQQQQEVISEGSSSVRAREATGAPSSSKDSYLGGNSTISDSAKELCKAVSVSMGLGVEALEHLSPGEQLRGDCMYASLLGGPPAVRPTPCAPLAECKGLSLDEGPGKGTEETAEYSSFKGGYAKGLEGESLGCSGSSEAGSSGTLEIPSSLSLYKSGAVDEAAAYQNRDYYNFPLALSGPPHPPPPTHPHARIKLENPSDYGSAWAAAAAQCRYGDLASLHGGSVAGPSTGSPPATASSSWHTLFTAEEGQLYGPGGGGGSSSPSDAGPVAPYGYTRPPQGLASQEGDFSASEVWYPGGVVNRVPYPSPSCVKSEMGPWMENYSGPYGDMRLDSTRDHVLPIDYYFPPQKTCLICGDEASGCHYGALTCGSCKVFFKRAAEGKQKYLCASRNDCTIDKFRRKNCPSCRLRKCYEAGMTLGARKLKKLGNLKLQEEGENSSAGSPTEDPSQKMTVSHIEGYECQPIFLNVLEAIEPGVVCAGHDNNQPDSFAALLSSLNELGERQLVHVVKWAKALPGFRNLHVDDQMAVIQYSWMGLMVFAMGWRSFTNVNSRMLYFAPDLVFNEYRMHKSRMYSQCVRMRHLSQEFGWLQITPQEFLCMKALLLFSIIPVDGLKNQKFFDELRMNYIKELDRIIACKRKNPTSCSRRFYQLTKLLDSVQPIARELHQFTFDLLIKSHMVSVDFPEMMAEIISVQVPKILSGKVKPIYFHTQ
Agonist Androgen Response Element (ARE), AR (gene 367), sequence (P10275 whole entry, looked up): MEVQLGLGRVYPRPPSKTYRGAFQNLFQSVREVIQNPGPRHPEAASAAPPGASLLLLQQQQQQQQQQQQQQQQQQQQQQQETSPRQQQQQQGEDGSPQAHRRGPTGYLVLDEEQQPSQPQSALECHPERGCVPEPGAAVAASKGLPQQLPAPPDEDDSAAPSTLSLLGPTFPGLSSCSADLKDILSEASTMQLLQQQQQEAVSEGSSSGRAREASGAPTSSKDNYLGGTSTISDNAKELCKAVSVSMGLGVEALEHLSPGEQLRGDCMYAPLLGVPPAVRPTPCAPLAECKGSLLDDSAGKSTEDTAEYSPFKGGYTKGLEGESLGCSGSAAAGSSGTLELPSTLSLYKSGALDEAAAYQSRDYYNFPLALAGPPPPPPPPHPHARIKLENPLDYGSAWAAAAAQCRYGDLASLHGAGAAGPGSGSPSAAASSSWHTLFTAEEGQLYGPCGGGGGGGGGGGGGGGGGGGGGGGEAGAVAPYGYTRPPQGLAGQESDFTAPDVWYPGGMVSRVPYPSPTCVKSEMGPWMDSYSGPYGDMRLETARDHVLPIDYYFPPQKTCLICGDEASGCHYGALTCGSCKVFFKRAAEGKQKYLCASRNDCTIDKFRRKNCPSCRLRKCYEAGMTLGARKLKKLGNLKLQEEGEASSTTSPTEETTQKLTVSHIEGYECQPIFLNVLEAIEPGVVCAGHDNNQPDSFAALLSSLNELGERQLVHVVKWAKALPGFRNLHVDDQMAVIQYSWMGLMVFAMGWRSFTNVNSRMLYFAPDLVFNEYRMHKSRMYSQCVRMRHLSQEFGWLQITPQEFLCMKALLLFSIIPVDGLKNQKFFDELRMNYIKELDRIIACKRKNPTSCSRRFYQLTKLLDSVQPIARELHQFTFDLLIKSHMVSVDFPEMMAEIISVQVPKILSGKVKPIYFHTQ
Estrogen receptor beta (Homo sapiens), sequence (Q92731 whole entry, looked up, the tested form may be a part): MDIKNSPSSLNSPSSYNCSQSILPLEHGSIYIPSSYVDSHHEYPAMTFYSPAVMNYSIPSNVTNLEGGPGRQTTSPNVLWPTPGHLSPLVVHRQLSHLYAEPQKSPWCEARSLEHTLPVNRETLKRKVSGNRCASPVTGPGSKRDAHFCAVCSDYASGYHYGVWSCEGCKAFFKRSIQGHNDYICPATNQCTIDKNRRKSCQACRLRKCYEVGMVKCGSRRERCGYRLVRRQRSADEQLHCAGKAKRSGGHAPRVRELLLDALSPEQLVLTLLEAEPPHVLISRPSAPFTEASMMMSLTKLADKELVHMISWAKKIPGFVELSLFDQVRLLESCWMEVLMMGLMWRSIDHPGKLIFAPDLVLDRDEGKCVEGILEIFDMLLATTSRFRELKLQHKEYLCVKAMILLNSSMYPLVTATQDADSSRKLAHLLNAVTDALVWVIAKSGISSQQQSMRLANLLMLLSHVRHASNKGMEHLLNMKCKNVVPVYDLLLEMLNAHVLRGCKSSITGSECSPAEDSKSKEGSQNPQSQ
Nuclear receptor subfamily 1 group I member 2 (Homo sapiens), sequence (O75469 whole entry, looked up): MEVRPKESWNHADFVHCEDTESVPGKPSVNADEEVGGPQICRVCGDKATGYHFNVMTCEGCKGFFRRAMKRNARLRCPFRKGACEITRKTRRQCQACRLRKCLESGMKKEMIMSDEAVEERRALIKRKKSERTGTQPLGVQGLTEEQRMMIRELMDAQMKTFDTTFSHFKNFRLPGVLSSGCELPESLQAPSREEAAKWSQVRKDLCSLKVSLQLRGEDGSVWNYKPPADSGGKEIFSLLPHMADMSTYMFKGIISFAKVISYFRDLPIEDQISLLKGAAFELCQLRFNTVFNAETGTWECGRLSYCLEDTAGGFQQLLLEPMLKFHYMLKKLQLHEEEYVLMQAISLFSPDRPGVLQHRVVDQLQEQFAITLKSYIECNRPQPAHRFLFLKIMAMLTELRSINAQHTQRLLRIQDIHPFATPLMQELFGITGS
human Norepinephrine Transporter (NET), SLC6A2 (gene 6530), sequence (P23975 whole entry, looked up): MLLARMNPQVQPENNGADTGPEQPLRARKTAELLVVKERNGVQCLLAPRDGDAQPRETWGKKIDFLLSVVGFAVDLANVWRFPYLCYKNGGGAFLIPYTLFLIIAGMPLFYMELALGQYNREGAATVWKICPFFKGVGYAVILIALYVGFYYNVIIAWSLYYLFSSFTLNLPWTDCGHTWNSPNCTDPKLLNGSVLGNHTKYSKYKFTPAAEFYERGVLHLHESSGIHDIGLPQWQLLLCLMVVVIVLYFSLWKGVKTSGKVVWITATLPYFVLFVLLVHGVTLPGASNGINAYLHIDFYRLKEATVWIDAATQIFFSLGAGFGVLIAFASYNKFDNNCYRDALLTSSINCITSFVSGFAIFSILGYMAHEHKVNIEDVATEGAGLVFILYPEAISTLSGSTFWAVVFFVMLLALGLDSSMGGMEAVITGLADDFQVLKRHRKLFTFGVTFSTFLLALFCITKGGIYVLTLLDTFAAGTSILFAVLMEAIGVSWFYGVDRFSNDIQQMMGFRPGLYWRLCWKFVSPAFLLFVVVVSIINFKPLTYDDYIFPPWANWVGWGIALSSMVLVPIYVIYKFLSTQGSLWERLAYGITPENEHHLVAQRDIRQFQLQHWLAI
guinea pig Sigma Receptor, Non-selective Binding, SIGMAR1 (gene 100135589), sequence (Q60492 whole entry, looked up): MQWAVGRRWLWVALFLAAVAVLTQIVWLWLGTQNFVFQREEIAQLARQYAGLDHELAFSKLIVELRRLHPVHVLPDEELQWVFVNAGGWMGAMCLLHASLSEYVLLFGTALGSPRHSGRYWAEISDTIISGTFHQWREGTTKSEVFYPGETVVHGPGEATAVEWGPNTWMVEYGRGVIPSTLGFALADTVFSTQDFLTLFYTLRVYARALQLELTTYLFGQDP

By AC50 is commonly meant the concentration at which the activity in the assay is half-maximal. Regarding `CC(C)(O)C(=O)Nc1ccc([N+](=O)[O-])c(C(F)(F)F)c1`, the molecule was called inactive in assay [1], in assay [2], in [3], in assay [4], in assay [5] and in assay [6]. In addition, the AC50 in assay [2] is 2.7 µM (active).
As to `Nc1ccc(-c2ccc(N)cc2)cc1`, the concentration at half-maximal activity (AC50) is 25 µM (active) in assay [7], 12.8 µM (active) in assay [8], 14.3 µM (active) in assay [10] and 11.8 µM (active) in assay [12]. The call in assay [9], in [11], in assay [4], in assay [5] and in assay [6] was inactive.
Turning to `Cc1cc(O)ccc1Cl`, the molecule was called inactive in assay [8], in assay [2], in [6] and in assay [13]. In addition, the AC50 was 52.5 µM (active) in assay [4] and 34.7 µM (active) in assay [14].
On to `CO/C=C(/C(=O)OC)c1ccccc1COc1cccc(C(F)(F)F)n1`, for which the molecule was called inactive in assay [9], in assay [4], in assay [5] and in assay [6]. In addition, the AC50 in [13] is 9.85 µM (active); in assay [14] it was 3.27 µM (active).
As for `Oc1ccc(Cl)cc1Cl`, the call in assay [9], in [2], in assay [4], in assay [5], in assay [6] and in assay [13] was inactive. Also, the result in assay [14] was inactive. Further, the concentration at half-maximal activity (AC50) in assay [12] is 9.75 µM (active).
`O=NN(c1ccccc1)c1ccccc1`: the call in [8], in assay [9], in assay [5], in [6], in [13] and in [14] was inactive. The AC50 in [12] was 14 µM (active).
As for `O=C(O)C(F)(F)C(F)(F)C(F)(F)C(F)(F)C(F)(F)C(F)(F)C(F)(F)C(F)(F)C(F)(F)F`, the result in assay [15], in assay [2], in assay [5] and in [6] was inactive. Moreover, the concentration at half-maximal activity (AC50) is 25 µM (active) in [1], 8.21 µM (active) in assay [9] and 25 µM (active) in assay [12].
As for `Cc1cc(-c2ccc(N)c(C)c2)ccc1N`, the result in [1], in assay [2], in [5] and in assay [6] was inactive. In addition, the AC50 in assay [11] is 19.5 µM (active); in assay [2] it was 0.999 µM (active); in [5] it was 37.2 µM (active); in assay [6], 50 µM (active).
As for `CCCCCCCCOC(=O)c1ccccc1C(=O)OCCCCCCCC`, the outcome in assay [9], in assay [2], in [4], in assay [5], in [6] and in [13] was inactive. Moreover, the molecule was classed as inactive in assay [14].
On to `CCC(=O)O[C@H]1CC[C@H]2[C@@H]3CCC4=CC(=O)CC[C@]4(C)[C@H]3CC[C@]12C`, for which the AC50 in assay [15] was 2.45 µM (active) and 896 nM (active) and 841 nM (active); in assay [16], 1.53 µM (active) [middle of 4 runs]; in [3], 3.34 nM (active) and 0.907 nM (active) and 1.93 nM (active); in [4], 12.7 µM (active) and 3.36 µM (active) and 12.8 µM (active); in assay [5], 12.3 µM (active). Also, the call in assay [1], in assay [7], in assay [9], in assay [2], in assay [4] and in assay [5] was inactive. In addition, in [6], the molecule was classed as inactive.
For the molecule `CCC(C)(c1ccc(O)cc1)c1ccc(O)cc1`, the AC50 is 16.7 µM (active) and 11.4 µM (active) and 9.16 µM (active) in [1]; 17.3 µM (active) in [8]; 5.51 µM (active) in [9]; 7.9 µM (active) in assay [11]; 5.28 µM (active) in [17]; 8.33 µM (active) in assay [12]. For the same molecule, the AC50 in assay [6] was 213 nM (active) [middle of 5 runs]; in [13], 12.1 µM (active); in assay [14] it was 30.2 µM (active) and 32.2 µM (active). For the same molecule, the outcome in assay [10], in assay [13] and in [14] was inactive.
